Reference: PubChem BioAssay AID1159580 (chemical genetic matrix, 2015)
Several values for one entry are separate records, joined by “and”; a condition that tells them apart may be missing. Equal entries are not always repeated. The campaign covered roughly 5,500 compounds. About 2,000 (36%) were called active. Another 18% or so got no clear call; they are omitted. Rule as the data show it: active = normalized growth mostly below about 0.91 (no sharp cut-off); inconclusive = no clear call, values can overlap the other calls; inactive = mostly above about 0.92. The list shows a part of the results.

Assay: chemical genetic growth profiling, strain panel (AID 1159580);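 also: tested at 20 µM; growth read once vehicle control cultures reached saturation at 30 °C; 1 = growth at the plate median or of vehicle wells; lower values mean less growth of the strain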
Settings: S. cerevisiae deletion strains, growth OD

Measured: normalized growth

CN(C)C(=O)Oc1ccc[n+](C)c1
inactive: locus YAL021C, strain ccr4, active compounds read low 1 | locus YAL026C, strain drs2, active compounds read low 1.01 | locus YAL030W, strain snc1, active compounds read low 0.998 | locus YAL040C, strain CLN3, active compounds read low 0.966 | locus YBL061C, strain skt5, active compounds read low 0.999 | locus YBR009C, strain hhf1, active compounds read low 0.996 | locus YBR021W, strain FUR4, active compounds read low 1.02 | locus YBR023C, strain chs3, active compounds read low 1 | locus YBR171W, strain sec66, active compounds read low 1 | locus YBR229C, strain ROT2, active compounds read low 1.02 | locus YBR231C, strain swc5, active compounds read low 1.03 | locus YBR279W, strain paf1, active compounds read low 1 | locus YCL011C, strain gbp2, active compounds read low 0.998 | locus YCL016C, strain dcc1, active compounds read low 1.01 | locus YCL029C, strain bik1, active compounds read low 1.02 | locus YCL061C, strain MRC1 (second series), active compounds read low 0.992 | locus YCL061C, strain MRC1, active compounds read low 1.01 | locus YCL069W, strain vba3, active compounds read low 1 | locus YCR088W, strain abp1, active compounds read low 1 | locus YDL005C, strain med2, active compounds read low 1 | locus YDL035C, strain GPR1, active compounds read low 1.03 | locus YDL040C, strain nat1, active compounds read low 1 | locus YDL074C, strain BRE1, active compounds read low 1 | locus YDL101C, strain DUN1, active compounds read low 1.01 | locus YDL134C, strain PPH21, active compounds read low 1.03 | locus YDL185W, strain tfp1, active compounds read low 1.01 | locus YDL192W, strain arf1, active compounds read low 1.02 | locus YDR001C, strain nth1, active compounds read low 1 | locus YDR069C, strain doa4, active compounds read low 1 | locus YDR101C, strain arx1, active compounds read low 1.02 | locus YDR137W, strain rgp1, active compounds read low 1.03 | locus YDR159W, strain sac3, active compounds read low 1 | locus YDR162C, strain NBP2, active compounds read low 1.02 | locus YDR195W, strain ref2 0.99 | locus YDR297W, strain sur2, active compounds read low 0.999 | locus YDR318W, strain mcm21, active compounds read low 1.02 | locus YDR334W, strain swr1, active compounds read low 1 | locus YDR335W, strain msn5, active compounds read low 0.996 | locus YDR363W, strain ESC2, active compounds read low 0.885 | locus YDR388W, active compounds read low 1.02 | locus YDR392W, strain spt3, active compounds read low 0.996 | locus YDR502C, strain sam2, active compounds read low 1.02 | locus YEL003W, strain gim4, active compounds read low 0.993 | locus YEL037C, strain rad23, active compounds read low 0.991 | locus YEL061C, strain CIN8 (second series), active compounds read low 0.993 | locus YEL061C, strain CIN8, active compounds read low 1.01 | locus YER002W, strain NOP16, active compounds read low 1.01 | locus YER015W, strain faa2, active compounds read low 0.989 | locus YER016W, strain bim1, active compounds read low 1 | locus YER110C, active compounds read low 1.03 | locus YER111C, strain swi4, active compounds read low 1.02 | locus YER155C, strain BEM2 (second series), active compounds read low 0.994 | locus YER155C, strain BEM2, active compounds read low 1.02 | locus YER167W, strain BCK2, active compounds read low 1.02 | locus YFR010W, strain ubp6, active compounds read low 1.01 | locus YGL078C, strain dbp3, active compounds read low 1.01 | locus YGL086W, strain mad1, active compounds read low 1 | locus YGL167C, strain pmr1, active compounds read low 1.01 | locus YGL173C, strain kem1, active compounds read low 1.01 | locus YGL227W, strain vid30, active compounds read low 1.01 | locus YGL240W, strain doc1, active compounds read low 1.01 | locus YGL248W, strain PDE1, active compounds read low 1 | locus YGL253W, strain hxk2, active compounds read low 1 | locus YGR135W, strain pre9, active compounds read low 1.05 | locus YGR229C, strain SMI1, active compounds read low 1.01 | locus YGR252W, strain gcn5, active compounds read low 1.01 | locus YHR013C, strain ard1, active compounds read low 1.01 | locus YHR027C, strain rpn1, active compounds read low 1.01 | locus YHR030C, strain SLT2, active compounds read low 1.02 and 1.01 | locus YHR079C, strain IRE1 (second series), active compounds read low 1.01 | locus YHR079C, strain IRE1, active compounds read low 1 | locus YHR094C, strain hxt1, active compounds read low 1.02 | locus YHR129C, strain ARP1, active compounds read low 1.01 | locus YHR142W, strain chs7, active compounds read low 0.994 | locus YHR200W, strain rpn10, active compounds read low 1.02 | locus YIL066C, strain RNR3, active compounds read low 1.02 | locus YIL073C, strain SPO22, active compounds read low 1.06 | locus YIL125W, strain kgd1, active compounds read low 1.02 | locus YIR030C, strain dcg1, active compounds read low 1.02 | locus YJL092W, strain hpr5, active compounds read low 1.02 | locus YJL095W, strain BCK1 (second series), active compounds read low 1.01 | locus YJL095W, strain BCK1, active compounds read low 0.994 and 1.04 | locus YJL115W, strain asf1, active compounds read low 0.993 | locus YJL129C, strain trk1, active compounds read low 1.01 | locus YJL134W, strain LCB3, active compounds read low 1.01 | locus YJL154C, strain vps35, active compounds read low 0.995 | locus YJL164C, strain tpk1, active compounds read low 1 | locus YJL166W, strain qcr8, active compounds read low 0.996 | locus YJL168C, strain set2, active compounds read low 1.01 | locus YJL187C, strain SWE1 (second series), active compounds read low 1 | locus YJL187C, strain SWE1, active compounds read low 1 | locus YJR043C, strain POL32, active compounds read low 1 | locus YJR066W, strain TOR1, active compounds read low 0.966
